Values joined by “and” are separate entries in the source; they are usually repeats but may differ in a detail not shown here. Equal entries are not always repeated. Some compounds were tested as several samples or in several runs, with calls that do not always agree. Active and inactive are the calls of the source. How the source made its calls: active means hit-call score of the fitted dose curve at least 0.9, where 1 is the maximum; inactive means score below 0.9.
Assays:
[1] = BSK_BT_Bcell_Proliferation: Viability Assessment in the BioMAP Diversity Plus: BT Assay for B cell Proliferation (AID 2284227); conditions: primary human B cells with PBMC
Outline: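 Using a human primary B cell–PBMC co-culture, the assay measures total protein by sulforhodamine B absorbance as a gauge of proliferation after 72 h. Analysis followed the positive fitting direction with DMSO as baseline.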

[2] = read-out: Interleukin 6 (IL6), IL6 (gene 3569); test: BSK_BT_xIL6: BioMAP Diversity Plus: BT Assay for Interleukin 6 (IL6) Biomarker Activity (AID 2284228); conditions: primary human B cells with PBMC
Outline: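 Human B cell plus PBMC co-culture exposed to test chemical for 24 h; secreted IL-6 quantified by Luminex xMAP bead assay. Activity fitted in the positive direction against DMSO as negative control and baseline.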

[3] = read-out: Interleukin 17A (IL17A), IL17A (gene 3605); test: BSK_BT_xIL17A: BioMAP Diversity Plus: BT Assay for Interleukin 17A (IL17A) Biomarker Activity (AID 2284229); conditions: primary human B cells with PBMC
Outline: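 B cells co-cultured with PBMC were exposed to test chemicals, and secreted IL-17A was quantified 24 h after dosing by Luminex xMAP bead immunoassay. Activity was fitted in the gain direction against DMSO as baseline.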

[4] = read-out: Tumor necrosis factor (Homo sapiens) (UniProt P01375); test: BSK_BT_xTNFa: BioMAP Diversity Plus: BT Assay for Tumor necrosis factor alpha (TNF-alpha) Biomarker Activity (AID 2284230); conditions: primary human B cells with PBMC
Outline: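 Endpoint derived in the positive direction versus DMSO vehicle. Cells: B cells together with PBMC, exposed 24 h before TNF-alpha in the medium was read on the Luminex xMAP platform.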

[5] = read-out: Vascular cell adhesion molecule 1 (VCAM1), VCAM1 (gene 7412); test: BSK_MyoF_VCAM1: BioMAP Diversity Plus: MyoF Assay for Vascular cell adhesion molecule 1 (VCAM1) Biomarker Activity (AID 2284231); conditions: primary human lung fibroblasts
Outline: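 Primary human lung fibroblasts were dosed with test chemical for 24 h, then cell-surface VCAM-1 was measured by ELISA. Activity was fitted in the positive direction against DMSO as negative control and baseline.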

[6] = read-out: Collagen I, COL1A1 (gene 1277); test: BSK_MyoF_CollagenI: BioMAP Diversity Plus: MyoF Assay for Collagen I Biomarker Activity (AID 2284238); conditions: primary human lung fibroblasts
Outline: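 Human lung fibroblasts were exposed to test chemical for 24 h, then Collagen I was quantified by ELISA. Activity was fitted in the increasing direction against DMSO as the negative control and baseline.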

[7] = read-out: Collagen III, COL3A1 (gene 1281); test: BSK_MyoF_CollagenIII: BioMAP Diversity Plus: MyoF Assay for Collagen III Biomarker Activity (AID 2284239); conditions: primary human lung fibroblasts
Outline: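 Human lung fibroblasts were dosed with chemicals and, 24 hours later, collagen III was measured by ELISA. Activity was fitted in the positive direction against the DMSO negative-control baseline.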

[8] = read-out: Interleukin 17F (IL17F), IL17F (gene 112744); test: BSK_BT_xIL17F: BioMAP Diversity Plus: BT Assay for Interleukin 17F (IL17F) Biomarker Activity (AID 2284243); conditions: primary human B cells with PBMC
Outline: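 B cell/PBMC co-culture (human primary), 24 h compound exposure; sIL-17F by Luminex xMAP; gain-of-signal fit vs DMSO baseline.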

[9] = read-out: Interleukin 2 (IL2), IL2 (gene 3558); test: BSK_BT_xIL2: BioMAP Diversity Plus: BT Assay for Interleukin 2 (IL2) Biomarker Activity (AID 2284245); conditions: primary human B cells with PBMC
Outline: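 Secreted IL-2 was read by Luminex xMAP from B cells co-cultured with PBMC (human primary) 24 h post-dosing; activity was analysed as gain of signal relative to DMSO vehicle.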

[10] = read-out: Basic fibroblast growth factor (bFGF), FGF2 (gene 2247); test: BSK_MyoF_bFGF: BioMAP Diversity Plus: MyoF Assay for Basic fibroblast growth factor (bFGF) Biomarker Activity (AID 2284246); conditions: primary human lung fibroblasts
Outline: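 bFGF was measured by ELISA in primary human lung fibroblasts 24 h after chemical addition. Signal was analysed as positive-direction change relative to DMSO baseline.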

[11] = read-out: Collagen IV, COL4A1 (gene 1282); test: BSK_MyoF_CollagenIV: BioMAP Diversity Plus: MyoF Assay for Collagen IV Biomarker Activity (AID 2284247); conditions: primary human lung fibroblasts
Outline: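 Collagen IV quantified by ELISA in human lung fibroblast cultures 24 h after chemical treatment, with DMSO as baseline. Parallel SRB staining (0.1% SRB after TCA fixation, 560 nm) flags overt cytotoxicity.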

[12] = read-out: Actin alpha 1 (ACTA1), ACTA1 (gene 58); test: BSK_MyoF_ACTA1: BioMAP Diversity Plus: MyoF Assay for Actin alpha 1 (ACTA1) Biomarker Activity (AID 2284244); conditions: primary human lung fibroblasts
Outline: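 alpha-SMA levels read by ELISA against DMSO baseline, 24 h post-dose, in primary human lung fibroblasts. Parallel cultures stained with 0.1% SRB after 10% TCA fixation (560 nm) to flag overt cytotoxicity.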

Measured: AC50

Tumor necrosis factor (Homo sapiens), sequence (P01375 whole entry, looked up): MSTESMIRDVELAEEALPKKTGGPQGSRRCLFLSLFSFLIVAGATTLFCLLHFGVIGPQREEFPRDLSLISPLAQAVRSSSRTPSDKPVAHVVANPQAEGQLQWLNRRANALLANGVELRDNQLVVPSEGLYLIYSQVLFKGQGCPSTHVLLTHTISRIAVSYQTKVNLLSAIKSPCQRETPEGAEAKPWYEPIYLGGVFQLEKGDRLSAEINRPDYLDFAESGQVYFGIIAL

Oc1c(Cl)cc(Cl)c(Cl)c1Cl
active: [5] 11.6 µM | [6] 20 µM | [7] 16.5 µM | [10] 20 µM
not listed: [12]
inactive: all other assays above

CCNc1nc(NC(C)(C)C)nc(OC)n1
not listed: [12]
inactive: all other assays above

CCCCCC1=CCCC1=O
not listed: [12]
inactive: all other assays above

Fc1ccc(Br)cc1
inactive: all assays above

CCCCCCCO
inactive: all assays above

CCOC(=O)/C=C\C(=O)OCC
not listed: [12]
inactive: all other assays above

O=C1CCCCCCCCCCC1
inactive: all assays above

CC1(C)CC(O)CC(C)(C)N1[O]
not listed: [12]
inactive: all other assays above

c1ccc2c(c1)[nH]c1ccccc12
not listed: [12]
inactive: all other assays above

COC(OC)(C(=O)c1ccccc1)c1ccccc1
not listed: [12]
inactive: all other assays above

CC(c1cc(C(C)(C)C)cc(C(C)(C)C)c1O)c1cc(C(C)(C)C)cc(C(C)(C)C)c1O
active: [1] 28.1 µM | [2] 32.3 µM | [3] 17.2 µM | [4] 26.5 µM | [8] 18.1 µM | [9] 20 µM
inactive: [5] | [6] | [7] | [10] | [11]

C=C(C)C(=O)OCCCCCCCCCCCC
not listed: [12]
inactive: all other assays above

CC(C)c1cccc(C(C)C)c1N
not listed: [12]
inactive: all other assays above

CCCCCCCCCCCC(C)=O
not listed: [12]
inactive: all other assays above

COc1ccc(C(=O)/C(Br)=C\C(=O)O)cc1
inactive: [6] | [7] | [10] | [11]
active: [1] 25.4 µM and 18.6 µM | [2] 20 µM | [3] 24.3 µM and 25.6 µM | [4] 31.3 µM and 29.5 µM | [5] 25.5 µM and 10.5 µM | [7] 20 µM | [8] 26.5 µM and 30.2 µM | [9] 23.2 µM and 20 µM

CCOC(=O)C1=NN(c2ccc(Cl)cc2Cl)C(C)(C(=O)OCC)C1 (stereo not drawn)
not listed: [12]
inactive: all other assays above

COc1ccc(C(=O)c2ccccc2)c(O)c1
inactive: all assays above

CCCCCCC=O
inactive: all assays above

CC/C=C\C/C=C\C/C=C\CCCCCCCC(=O)OC
active: [1] 21.6 µM | [2] 13.5 µM | [3] 12 µM | [4] 27.8 µM | [5] 11.1 µM | [6] 9.7 µM | [7] 10.6 µM | [8] 15.2 µM | [12] 6.98 µM | [9] 27.5 µM | [10] 9.83 µM | [11] 20 µM

Clc1cc(Cl)c(Cl)c(Cl)c1Cl
active: [5] 20 µM
not listed: [12]
inactive: all other assays above

CCOC(=O)C1=NOC(c2ccccc2)(c2ccccc2)C1
active: [2] 6.05 µM
not listed: [12]
inactive: all other assays above

O=C(Cl)c1c(Cl)c(Cl)c(C(=O)Cl)c(Cl)c1Cl
not listed: [12]
inactive: all other assays above

Cc1c(O)cccc1O
not listed: [12]
inactive: all other assays above

CCN1CN(CC)CN(CC)C1
inactive: all assays above

CC=C(C)C(C)=O
not listed: [12]
inactive: all other assays above

— PubChem BioAssay (EPA / NIEHS)
